From PubChem
SMN2 splice up: increases expression of the SMN2 splice variant | 210,000 compounds, 2.8% hits | HEK293 SMN2-luciferase splicing reporter, luminescence, 30-36 h | Potency, µM (titrated, usually from 46.1 µM), for the others: at the top dose activity change, positive = activation, actives largely listed as activators | AID 1458; further: % of control where 0% means no effect; nearly all actives have a fitted effect of over 55% in size
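HEK293 cells carry an SMN2 minigene-luciferase reporter in which exon 7 inclusion puts luciferase in frame. Cells were seeded at 2000 cells/well, attached for 10-12 hours, then exposed to compounds for 30-36 hours at 37C before ONE-Glo luminescence.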
Rab9 promoter act: activates the Rab9 promoter | Potency, µM (titrated, usually from 9.22 µM), for the others: at the highest dose activation, negative = inhibition, actives largely listed as activators | AID 485297 | 320,000 compounds, 2.8% hits | Huh7 Rab9 promoter-luciferase reporter, luminescence, 24 h; further: % of control where 0% means no effect; nearly all actives have a fitted effect of over 60% in size
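Promoter activation is measured as luciferase luminescence in Huh7 cells stably transfected with a Rab9 promoter–luciferase construct, following 24 h compound exposure at 37 °C and 10 min reagent incubation at ambient temperature.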
ELG1 genotox: induces genotoxicity in HEK293T cells with luciferase-tagged ELG1; 330,000 compounds, 1.3% hits; AID 504466; HEK293T ELG1-luciferase reporter, luminescence, 16 h; Potency, µM (titrated, usually from 46 µM), inactives show top-dose activity change, positive = activation, actives largely listed as activators; further: % of control where 0% means no effect; nearly all actives have a fitted effect of over 60% in size
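Screening used a luciferase reporter fused to human ELG1 in HEK293T cells. Luminescence was read on a CCD plate imager after 16 hr exposure and 30 min ONE-Glo incubation.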
ELG1 repair inh: inhibitors of ELG1-dependent DNA repair in HEK293T cells; HEK293T ELG1-luciferase reporter, luminescence, 16 h; DNA damage induced by 5-fluorouridine; Potency, µM (doses to about 46.1 µM), without a hit: at the highest dose activity change, negative = inhibition, hits mostly inhibitors; 330,000 compounds, 2.3% hits; AID 504467; further: on the % scale 0 is the no-effect control and ±100 the full control effect; nearly all actives have a fitted effect of over 55% in size
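Cells (2,000 per well) received 5-fluorouridine plus test compound or DMSO and were incubated 16 hr at 37 °C, 5% CO2. Luciferase activity was read by luminescence 30 min after ONE-Glo addition; signal suppression marked inhibition of damage-induced ELG1 function.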
FLuc modulator: counter-screen for miR-21 project: firefly luciferase inhibitors or activators | P08659 | 360,000 compounds, 6.9% hits | Potency, µM (doses to about 57.5 µM), without a hit: at the top dose activity change, negative = inhibition, usual class: inhibitors | purified FLuc, Km substrates, luminescence inhibition;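 further: plate controls were vehicle for no effect and reference inhibitor for full effect; nearly all actives have a fitted effect of over 55% in size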
Target sequence (P08659 whole entry, looked up): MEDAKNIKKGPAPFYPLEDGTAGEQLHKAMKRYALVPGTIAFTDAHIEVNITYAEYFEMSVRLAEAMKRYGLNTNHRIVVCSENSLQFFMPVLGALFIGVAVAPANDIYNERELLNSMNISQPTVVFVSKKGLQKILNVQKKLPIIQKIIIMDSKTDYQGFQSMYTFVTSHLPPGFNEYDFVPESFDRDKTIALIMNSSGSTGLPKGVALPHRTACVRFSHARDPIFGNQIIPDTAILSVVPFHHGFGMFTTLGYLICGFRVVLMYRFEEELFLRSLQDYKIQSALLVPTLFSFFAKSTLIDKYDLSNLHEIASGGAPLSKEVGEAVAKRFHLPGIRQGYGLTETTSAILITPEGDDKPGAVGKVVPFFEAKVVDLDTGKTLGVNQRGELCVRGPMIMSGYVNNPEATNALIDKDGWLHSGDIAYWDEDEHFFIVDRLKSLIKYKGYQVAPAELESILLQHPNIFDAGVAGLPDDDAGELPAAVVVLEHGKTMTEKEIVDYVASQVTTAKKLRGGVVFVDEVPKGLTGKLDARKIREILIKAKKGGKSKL
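Purified P. pyralis luciferase (10nM final) with 10uM D-luciferin and 10uM ATP (Km levels) in 50mM Tris acetate pH 7.5, 10mM Mg acetate, 0.01% Tween-20, 0.05% BSA; qHTS 6-point titration, ~60 µM downward; luminescence read.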
NPC1 promoter act: activates the NPC1 promoter; Huh7 NPC1 promoter luciferase reporter, 24 h; Potency, µM (series often up to 9.22 µM), for the others: at the top dose activation, usual class: activators; 320,000 compounds, 2.4% hits; AID 485313; further: % of control where 0% means no effect; nearly all actives have a fitted effect of over 60% in size
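Cells: Huh7 expressing luciferase under the NPC1 promoter, 1500/well. Seeded 2 h, compound added, incubated 24 h at 37 °C. Luciferase reagent, 10 min ambient, then luminescence.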
The depositor's hits bear a star; ? = inconclusive; / = not tested or not shown; [ ] = another dose, or the depositor's remark. A selection: hits, their analogues and other compounds. The true share with any hit is near 9.2%. The call rests on the fitted dose curve; in most records, active means well fitted curve in the direction sought with a large enough effect; inconclusive means small, poorly fitted or top-dose-only effect, or another doubt; inactive means no such curve, though single readings can be large; an effect the other way counts as inactive or inconclusive. Potency means the concentration at half of the fitted maximal effect.

SMILES	SMN2 splice up	Rab9 promoter act	ELG1 genotox	ELG1 repair inh	FLuc modulator	NPC1 promoter act
O=C(NNC(=S)Nc1ccccc1)c1ccc(O)cc1	/	3.5µM*	?	?	?	3.5µM*
CNC(=O)/C(C#N)=C\c1ccc(CNS(=O)(=O)c2ccc(Cl)cc2)o1	11%	6%	-2%	7%	1%	-3%
Cc1cc(C(=O)NC2CCCc3c2cnn3-c2ccccc2F)nc(C)n1 (stereo unspecified)	/	-3%	-1%	13µM*	-1%	5%
CCCCNC(=O)C1CC(c2cccc([N+](=O)[O-])c2)=NO1 (stereo unspecified)	?	2.8µM*	?	?	11µM*	2.8µM*
CSc1ccc(/C=C/c2nc3ccccc3n2S(=O)(=O)c2ccc(F)c(C)c2)cc1	/	/	/	/	0.27µM*	/
Cc1ccc(S(=O)(=O)N2CCOCC2)cc1C(=O)OCC(=O)NCCc1ccc(F)cc1	/	/	2%	-25%	/	/
CCOC(=O)c1ccc(-c2ccc3[nH]c4ccccc4c(=O)c3c2)cc1F	/	-3%	?	?	0.54µM*	?
COc1ccc(NC(=O)C2(c3ccc(NC(=O)c4ccc(C)cc4)cc3)CCCC2)cc1	-8%	0%	2%	14%	0%	-1%
Cc1ccc(C(=O)NC(=S)Nc2ccc(N3CCOCC3)cc2)c(C)c1	125%	-9%	7%	-21%	-15%	-3%
CC(Oc1ccc(Br)cc1)C(=O)O/N=C(\N)c1ccncc1 (stereo unspecified)	/	0%	-8%	0%	-2%	-5%
Cc1ccc(Cl)c2c(N=Nc3ccccc3)c(O)[nH]c12	/	?	?	?	1.2µM*	?
CCOc1ccc(CNc2nc3ccccc3n2C)cc1	/	2µM*	?	?	12µM*	3.2µM*
COc1ccc2c(c1)CCc1c(C(=O)N3CCCCCC3)noc1-2	?	2.8µM*	?	?	7.6µM*	1.6µM*
CCOc1cc(/C=C2\CN(CC)C/C(=C\c3ccc(O)c(OCC)c3)C2=O)ccc1O	/	-20%	-12%	?	-13%	-29%
CCN(CC)c1ccc2cc(-c3nnc(-c4ccncc4)o3)c(=O)oc2c1	11µM*	?	?	?	?	?
CCC(C)[C@H](NC(=O)C1CC(=O)N(c2ccc(OC)cc2)C1)C(=O)N1CCCCC1 (stereo partly specified)	/	1%	0%	3%	0%	-3%
Cc1ccc(NC(=O)CSc2ncnc3ccccc23)cc1S(=O)(=O)N1CCCCC1	-29%	-7%	2%	?	-20%	-2%
O=C(O)c1cccc(N2C(=O)/C(=C/c3ccc([N+](=O)[O-])cc3)C=C2c2ccccc2)c1	-15%	7%	-4%	?	24µM*	0%
CC(=O)Nc1cccc(-c2nc3ccccc3o2)c1	/	30%	?	0%	19µM*	28%
O=Cc1ccccc1OCc1nnsc1Cl	-2%	-5%	-1%	-1%	5%	-3%
COC(=O)C1(C)NC(c2ccc(OC)cc2)C2C(=O)N(c3ccccc3)C(=O)C21 (stereo unspecified)	/	12%	1%	19%	3%	0%
Cc1cc(Nc2ccccc2)n(C(=O)c2ccc(Cl)cc2)n1	20%	8%	11%	?	11µM*	17%
COCCn1c(C)cc(C(=O)COC(=O)c2cc3c(s2)CCC3)c1C	-8%	4µM*	?	?	11µM*	3.5µM*
COCCNC(=O)Cn1nc(-c2ccccc2F)ccc1=O	/	0%	1%	-7%	1%	2%
O=C(Nc1ccon1)c1csc2c1CCCC2	-3%	9%	8%	14%	?	8%
SMILES	SMN2 splice up	Rab9 promoter act	ELG1 genotox	ELG1 repair inh	FLuc modulator	NPC1 promoter act
Nc1ccc(-c2nc3ncccc3o2)c(O)c1	/	4µM*	?	?	12µM*	2.8µM*
O=C(c1ccc(CN2CCOCC2)cc1)N1CCN(c2cccc(Cl)c2)CC1	-30%	-8%	-3%	-3%	-2%	-1%
COc1ccc(Cl)cc1Nc1nc(N)c2ccccc2n1	/	20%	4%	?	17µM*	?
COc1ccccc1OCC(=O)Nc1ccc(Cl)cc1	?	20%	14%	?	?	13%
O=C(CCc1ccc(S(=O)(=O)N2CCOCC2)cc1)Nc1nc(COc2ccccc2)cs1	-65%	-25%	-15%	21µM*	?	-12%
CCOC(=O)CNC(=O)c1sc2ncnc(N3CCc4ccccc4C3)c2c1C	13%	-1%	-14%	18µM*	-16%	-4%
COc1ccc(NC(=O)c2cc([N+](=O)[O-])ccc2NC(=O)CNCc2ccccn2)c(OC)c1	/	3%	-5%	-12%	0%	3%
O=C(Nc1cccc(-c2nc3ccccc3o2)c1)c1ccc(N2C(=O)C3C4C=CC(C4)C3C2=O)cc1 (stereo unspecified)	-23%	-4%	-19%	16µM*	-18%	3%
COc1cccc(C(=O)N/N=C/c2ccc(OC3CSC3)cc2)c1	-39%	10%	?	16%	15µM*	-4%
Cc1cccc(C(=O)Oc2ccc(/C=N/NC(=O)c3ccccc3O)cc2)c1	5%[1.84 µM]	27%	16%	?	13µM*	17%
CCN(c1ccccc1)S(=O)(=O)c1cc(C(=O)OC2CCOC2=O)ccc1C (stereo unspecified)	/	-2%	1%	13%	0%	1%
O=C(O)c1ccc(/C=N/NC(=O)C(O)(c2ccccc2)c2ccccc2)cc1	/	0%	2%	11%	5%	-4%
O=C(Nc1nnc(SCc2ccc(F)cc2)s1)C1=COCCO1	/	19%	1%	?	-17%	13%
COc1ccc(CCNC(=O)c2cc(Nc3cc(C)cc(C)c3)nc3ccccc23)cc1OC	1%	/	/	/	6µM*	/
Cc1ccc(/C=C2/SC(=O)N(CC(=O)N3CCOCC3)C2=O)s1	7%	-5%	5%	26%	?	-1%
COc1ccc(OC)c(/C=N/NC(=O)c2ccc(=O)[nH]n2)c1	/	5%	-1%	?	2%	0%
O=c1c2c3c(sc2nc2n1CCCCC2)CCCCC3	11µM*	3.5µM*	?	?	13µM*	3.5µM*
Cc1cc(CNC(=O)[C@H](C)[C@H]2C[C@]2(C)[C@H](NC(=O)OCc2ccccc2)c2ccccc2)nn1C	-12%	/	/	/	/	/
Cc1cc(/C=C2\C(=O)NN(c3ccccc3)C2=O)c(C)n1-c1ccccc1O	/	2.8µM*	?	?	1.3µM*	2.8µM*
O=C(NNC(=S)NC(=O)c1ccccc1)c1ccc(O)cc1	/	-2%	-8%	0%	3%	-3%
Cc1nn(-c2ccccc2)c(Cl)c1/C=N/Nc1ccc(S(=O)(=O)Nc2ccccc2C(=O)O)cc1[N+](=O)[O-]	11%	-6%	0%	5%	4%	0%
N#CC/C(N)=N/NC(=O)CCCNc1ncc(C(F)(F)F)cc1Cl	16µM*	?	10%	7%	-2%	20%
